Rows were chosen to be rich in hits. Some 3.2% of all compounds tested hit in one or more screens of this group.
NTR1 ag: agonists of human NTR1, primary screen, imaging, U2OS cells, beta-arrestin-GFP, high content. Neurotensin receptor type 1 (Homo sapiens), P30989. activation, % at 20 µM. NTR1-U2OS beta-arrestin-GFP spot imaging, agonist mode. 0.17% of 330,000 active;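 active = activation at or above 40% of the spot to cytoplasm intensity ratio, with at least 20 cells analyzed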;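 note: 0% = DMSO without peptide and 100% = 100 nM NTR1 peptide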
A3G deaminase: APOBEC3G DNA deaminase inhibitors, primary screen, biochemical, fluorescence, single-stranded DNA substrate, uHTS; recombinant A3G, ssDNA deamination FAM/TAMRA fluorescence; inhibition, % at 20 µM; 0.28% of 330,000 active; DNA dC->dU-editing enzyme APOBEC-3G (Homo sapiens), Q9HC16;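 active = inhibition of at least 40% at 20 µM, with no more than 30% in the related APOBEC3A deaminase screen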;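 note: plate controls were DMSO wells with A3G for no effect and wells lacking A3G enzyme for full effect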
Target sequence (Q9HC16 whole entry, looked up): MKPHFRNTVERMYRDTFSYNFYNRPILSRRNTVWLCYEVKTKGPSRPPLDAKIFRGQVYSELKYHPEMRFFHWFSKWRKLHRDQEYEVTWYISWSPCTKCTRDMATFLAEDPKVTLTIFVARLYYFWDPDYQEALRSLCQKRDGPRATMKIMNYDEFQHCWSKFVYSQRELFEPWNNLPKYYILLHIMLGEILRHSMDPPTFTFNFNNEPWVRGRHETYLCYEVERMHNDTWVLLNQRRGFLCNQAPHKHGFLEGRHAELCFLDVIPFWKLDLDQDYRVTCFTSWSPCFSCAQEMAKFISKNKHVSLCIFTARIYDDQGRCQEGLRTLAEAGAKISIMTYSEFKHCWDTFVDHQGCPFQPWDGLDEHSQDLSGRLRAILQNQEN
AHR act: AHR activators, primary screen, cell-based, luminescence, luciferase reporter, human; Aryl hydrocarbon receptor (Homo sapiens), P35869; AHR-responsive luciferase reporter cells; activation, % at 5 µM; 2.5% of 320,000 active; in the data active = activation above about 47%;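 note: 0% = vehicle wells and 100% = reference agonist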
APOBEC3A inh: APOBEC3A ssDNA deaminase inhibitors, primary screen, selectivity assay for APOBEC3G inhibitor project, biochemical, FAM/TAMRA oligo cleavage fluorescence | DNA dC->dU-editing enzyme APOBEC-3A (Homo sapiens), P31941 | recombinant A3A, FAM/TAMRA ssDNA deamination fluorescence | inhibition, % at 20 µM | 0.41% of 330,000 active;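 active = at least 40% inhibition at 20 µM here, with at most 30% in a related deaminase screen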;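 note: plate controls were A3A with DMSO for no effect and wells lacking A3A enzyme for full effect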
Target sequence (P31941 whole entry, looked up): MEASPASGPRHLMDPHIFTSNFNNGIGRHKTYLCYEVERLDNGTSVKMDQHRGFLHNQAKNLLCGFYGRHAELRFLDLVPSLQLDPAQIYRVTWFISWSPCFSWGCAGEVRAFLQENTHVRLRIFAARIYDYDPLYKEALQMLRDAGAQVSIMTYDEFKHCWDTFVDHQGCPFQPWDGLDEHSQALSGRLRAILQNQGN
AHR act cf: AHR activators, confirmation, cell-based, luminescence, luciferase reporter, human; shares compounds with AHR act; human cells, AHR-responsive luciferase reporter; activation, % at 9 µM; 87% of 2,300 active; in the data active = activation above about 49%;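 note: HepG2 hepatoma cells carrying a DRE-driven firefly luciferase reporter; 0% = vehicle wells and 100% = reference agonist wells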
PXR act counter: human PXR activators, counter-screen for AHR activator project, cell-based, luciferase luminescence | activation, % at 11.6 µM | 88% of 2,300 active | shares compounds with AHR act | cell-based PXR reporter; in the data active = activation above about 11%;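 note: human hepatoma DPX-2 cells expressing full-length human PXR; 0% = DMSO and 100% = reference agonist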
Active calls of the source: *.

What do the screens show for `CC(C)C(=O)Nc1ccc(Cl)cc1-c1nc2ccccc2[nH]c1=O`?
NTR1 ag: -1; A3G deaminase: -3; AHR act: 79*; APOBEC3A inh: 3; AHR act cf: 76*; PXR act counter: 12*

What do the screens show for `CN(C)CCCN1C(=O)C(=O)/C(=C(/O)c2ccncc2)C1c1ccccc1` (configuration not stated)?
NTR1 ag: 0; A3G deaminase: -5; AHR act: -2; APOBEC3A inh: -14

What do the screens show for `O=C(O)c1cccc(NC(=O)c2ccccc2NC(=O)c2ccccc2F)c1`?
NTR1 ag: 1; A3G deaminase: 11; AHR act: 4; APOBEC3A inh: -5

What do the screens show for `O=C(NCc1cccc(C(F)(F)F)c1)N1CCN(C(=O)c2ccccc2)CC1`?
NTR1 ag: 0; A3G deaminase: 3; AHR act: 0; APOBEC3A inh: 3

How did CN1C(=O)c2cccc(NC(=O)Cc3ccccc3)c2C1=O do in these assays?
NTR1 ag: 2; A3G deaminase: -9; AHR act: 156*; APOBEC3A inh: -4; AHR act cf: 51*; PXR act counter: 14*

How did CC(=O)Oc1ccccc1/C=C/c1ccc2ccccc2[n+]1C do in these assays?
NTR1 ag: 0; A3G deaminase: 32; AHR act: 111*; APOBEC3A inh: 100; AHR act cf: 21; PXR act counter: 14*

What do the screens show for `NC(=S)N/N=C1\CC(n2nnn(-c3cccc(Cl)c3)c2=S)C2COC1O2` (configuration not stated)?
NTR1 ag: 0; A3G deaminase: 5; AHR act: 2; APOBEC3A inh: 1

What do the screens show for `O=C(Nc1ccc(Cl)cc1)c1csc(Cc2ccccc2)n1`?
NTR1 ag: 8; A3G deaminase: -7; AHR act: 85*; APOBEC3A inh: 10; AHR act cf: 16; PXR act counter: 6

How did Cc1ccc(N/N=C(\C#N)C(=N)N2CCOCC2)cc1 do in these assays?
NTR1 ag: -2; A3G deaminase: -3; AHR act: 123*; APOBEC3A inh: -1; AHR act cf: 115*; PXR act counter: 16*

What do the screens show for `O=C(Nc1ccccc1C(=O)Nc1ccccc1)c1ccccc1F`?
NTR1 ag: 3; A3G deaminase: -6; AHR act: 83*; APOBEC3A inh: -5; AHR act cf: 65*; PXR act counter: 41*

How did O=S(=O)(NNc1ncc(C(F)(F)F)cc1Cl)c1ccc(F)cc1F do in these assays?
NTR1 ag: -1; A3G deaminase: -7; AHR act: 114*; APOBEC3A inh: -1; AHR act cf: 103*

Results for c1ccc(C[n+]2cccc3c4ccccc4ccc32)cc1 ?
NTR1 ag: 0; A3G deaminase: -7; AHR act: 1; APOBEC3A inh: 9

Results for Fc1ccc(/C=N/NC(=S)Nc2ccc(Cl)cc2Cl)cc1 ?
NTR1 ag: 1; A3G deaminase: -6; AHR act: 84*; APOBEC3A inh: -5; AHR act cf: 107*; PXR act counter: 7

What do the screens show for `CCO[C@H]1OC(C(=O)Nc2ccccc2)=C[C@@H](C)[C@@H]1CCCO`?
NTR1 ag: 0; A3G deaminase: -2; AHR act: 14; APOBEC3A inh: 1

How did COc1cc2c(cc1OC)/C(=C/C(=O)c1ccc(OC)c([N+](=O)[O-])c1)NCC2 do in these assays?
NTR1 ag: 5; A3G deaminase: 0; APOBEC3A inh: 0

What do the screens show for `CCCCN(CCCNC(=O)CN1C(=O)COc2ccc(S(=O)(=O)N3CCC(C)CC3)cc21)Cc1ccccc1`?
NTR1 ag: 2; A3G deaminase: -2; AHR act: 1; APOBEC3A inh: -1

Results for O=C(Oc1cccc(-c2cnc3ccccc3n2)c1)c1ccco1 ?
NTR1 ag: -1; A3G deaminase: -1; AHR act: 99*; APOBEC3A inh: 3; AHR act cf: 44; PXR act counter: 9

What do the screens show for `COc1cc(OC)c2c(-c3ccccc3)cc(=O)oc2c1C(CCN1CCCCC1)c1ccc(N(C)C)cc1` (configuration not stated)?
NTR1 ag: 12; A3G deaminase: -9; AHR act: 0; APOBEC3A inh: -7

What do the screens show for `Cn1c(N)c(C(=O)CSc2nnc(C3CC3)n2N)c(=O)n(C)c1=O`?
NTR1 ag: 0; A3G deaminase: -10; AHR act: -2; APOBEC3A inh: -2

How did COC(=O)c1c(-c2cccnc2)csc1NC(=O)c1ccc2c(c1)OCO2 do in these assays?
NTR1 ag: 0; A3G deaminase: -6; AHR act: 114*; APOBEC3A inh: 3; AHR act cf: 23; PXR act counter: 5

Results for COc1ccccc1NS(=O)(=O)c1cccc(C(=O)NCC(c2cccs2)N2CCOCC2)c1 (configuration not stated) ?
NTR1 ag: 1; A3G deaminase: -7; AHR act: 4; APOBEC3A inh: -6

Results for Cc1ccc(C)c2sc(NC(=O)C3CC3)nc12 ?
NTR1 ag: 0; A3G deaminase: 0; AHR act: 92*; APOBEC3A inh: -3; AHR act cf: 121*

How did COc1ccc(C#Cc2ccc3c(c2)c(=O)c2ccccc2n3C)cc1 do in these assays?
NTR1 ag: -2; A3G deaminase: 5; AHR act: 91*; APOBEC3A inh: 3; AHR act cf: 103*; PXR act counter: 14*

Results for O=C(NNc1ncnc2ccccc12)c1cccc(Cl)c1 ?
NTR1 ag: 3; A3G deaminase: -6; AHR act: 20; APOBEC3A inh: 2

Results for CCn1cnc2cc(NCc3ccc(Cl)cc3)ccc21 ?
NTR1 ag: 1; A3G deaminase: -9; AHR act: 99*; APOBEC3A inh: -6; AHR act cf: 98*; PXR act counter: 32*

How did COCCOc1ccc(C(F)(F)F)cc1NC(=O)COC(=O)c1cc[n+]([O-])cc1 do in these assays?
NTR1 ag: 1; A3G deaminase: -9; AHR act: 4; APOBEC3A inh: -4

How did C=CCNC(=O)c1cc(-c2cccnc2)nc2ccccc12 do in these assays?
NTR1 ag: 1; A3G deaminase: -5; AHR act: 7; APOBEC3A inh: 0

How did CC(C)OC(=O)c1nnc(Cc2ccc(F)cc2)o1 do in these assays?
NTR1 ag: -3; A3G deaminase: -1; AHR act: 91*; APOBEC3A inh: 0; AHR act cf: 30; PXR act counter: 9

What do the screens show for `CCC(C)OC(=O)c1[nH]c2c(c1C)C(=O)CC(c1ccc(N(C)C)cc1)C2` (configuration not stated)?
NTR1 ag: 2; A3G deaminase: 0; AHR act: 82*; APOBEC3A inh: 1; AHR act cf: 35; PXR act counter: 70*

Bioassay records deposited in PubChem by several laboratories.
